Measurements reported in the supplement of paper PMC6555819.

What was measured:
Experiment in all cases: PBM binding z-score (relative to random genomic background probes); higher = stronger binding; sequences stand for … in GC…GCGATTGACAGCGTAGAATGAAGG
[1] = system: FXR:RXRa (NR concentration 270 nM, RXRa partner concentration 90 nM)
In short: (§1)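 Custom Agilent 4×180K protein-binding microarrays carried double-stranded probes. Their 34-nt variable regions held direct-repeat seeds, single-nucleotide variants, half-site ablations and random human genomic background sequences. Arrays were incubated 1 h with ligand-free nuclear receptor dimers in PBS pH 7.4, 2% milk, 0.02% Triton X-100, 1 mM DTT, 0.2 mg/mL BSA and 0.4 mg/ml salmon testes DNA. Antibodies against each partner (one per run) detected binding, and scanned fluorescence was regression-normalized. Binding z-scores use random background probes as reference.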

[2] = system: LXRa:RXRa (NR concentration 270 nM, RXRa partner concentration 90 nM)
In short: as §1

[3] = system: LXRa homodimer (NR concentration 270 nM)
In short: as §1

[4] = system: LXRb:RXRa (NR concentration 270 nM, RXRa partner concentration 90 nM)
In short: as §1

[5] = system: LXRb homodimer (NR concentration 270 nM)
In short: as §1

[6] = system: PPARa:RXRa (NR concentration 270 nM, RXRa partner concentration 90 nM)
In short: as §1

[7] = system: PPARg:RXRa (NR concentration 180 nM, RXRa partner concentration 90 nM)
In short: as §1

[8] = system: PPARg:RXRa 270nM:90nM, anti-RXR (NR concentration 270 nM, RXRa partner concentration 90 nM)
In short: as §1

[9] = system: PPARg:RXRa 30nM:10nM, anti-RXR (NR concentration 30 nM, RXRa partner concentration 10 nM)
In short: as §1

[10] = system: PPARg:RXRa 90nM:30nM, anti-RXR (NR concentration 90 nM, RXRa partner concentration 30 nM)
In short: as §1

Sequence	PBM binding z-score [1]	PBM binding z-score [2]	PBM binding z-score [3]	PBM binding z-score [4]	PBM binding z-score [5]	PBM binding z-score [6]	PBM binding z-score [7]	PBM binding z-score [8]	PBM binding z-score [9]	PBM binding z-score [10]
TCAGACAGGTGAAGGTAACTCACGTACGCAGTCG	0.8	2.26	-0.278	0.983	-0.343	1.2	0.954	2.09	3.55	2.75
CCTACTGGGCCACGAAATGTCATTGATTCAGTGA	-0.161	-0.0585	-0.34	-0.341	-0.393	0.653	1.58	1.24	-0.144	0.475
AGAACGAGGTTAAGATCAGGGAAACAGAATACAT	2.1	2.05	0.0843	2.09	0.134	3.4	1.98	1.92	0.64	1.61
GGAACGTGGGCAAGTTGATAGCAGAGTTTGATGG	-0.957	-0.763	-0.666	-0.678	-0.982	-0.579	0.382	-0.458	-0.337	-0.422
ATCGCTAGGTAAGACTCAGTTCAGTGAAGAACGC	-0.617	-0.685	-0.587	-0.734	-0.581	-0.45	-0.14	-0.615	-0.356	-0.686
AATACAGTGTCACTAGGCCAGAGTAGGTACGAAT	-0.0447	0.0759	-0.316	-0.0896	-0.131	1.44	1.82	1.52	0.462	0.705
CCGAGTAGGTTATGGAGCATTCAGGCAACGGTGA	0.0328	0.259	0.125	0.219	-0.185	1.01	1.36	2.08	0.32	1.46
ATATGTAGGTTACAGCCGGGTCATTCAGGCTATG	2.26	3.47	0.993	2.28	0.202	4.51	5.97	5.46	2.52	4.67
ACTAGCAGGCGAAGTTTGGGTCACTCAAACAAAG	-0.1	-0.222	-0.509	0.307	-0.961	1.22	-0.19	0.0876	-0.449	-0.106
CCTTACGGTTCACGAGGTTATAGCACGACGAGCG	3.45	3.49	1.87	2.57	0.189	3.75	1.96	2.4	0.593	1.58
CGCACTAGGTCAAGGACAGTGAATCTCCGCACGC	3.09	2.28	0.266	1.46	0.1	4.26	6.58	5.97	3.25	5.37
ATATGCAGGTTAGCTGGGGTCATTCAGACTAGGC	4.95	5.96	3.01	4.92	0.363	4.7	2.52	3.4	0.768	2.26
CCTCGGCGGACAGAAGGTCAGAGCTGTCCGCTTT	1.18	1.29	-0.126	0.771	-1.09	1.64	-0.606	0.898	-0.662	-0.0722
ATATGTAGGATAAGGGTCATTCAGGTTGGTTCGC	3.71	4.09	2.42	3.73	1.19	5.39	9.65	8.92	10.3	10
CAAACTAGGTCACGAAAGCTCAAAGTCGAATGAC	4.45	3.66	0.551	2.56	0.287	5.46	9.27	7.24	5.74	7.12
TCTGCTAGGTCAAAGATGGTCAGCTAATCTGCTA	3.55	3.06	0.0702	2.07	0.0441	3.73	3.32	4.37	2.61	3.76
TCGCCTAGGTCATTCAGGGGCCAGTATAGAAAGC	4.82	3.45	0.443	3.13	0.742	3.8	1.91	2.45	2.3	2.02
CCTACTGGGGCAAAGGTTACCATACTCAGTACGA	1.74	1.84	0.187	2.41	-0.355	6.15	12.1	10	12.4	12.2
TCTAGTTGGTCAAGGGTCACACACTCGAAATGCG	4.17	3.76	1.25	4.01	0.821	5.27	9.83	8.51	9.9	9.97
CCGAGTAGCTTATGGGGCATTCAGGCAACGGTGA	-0.494	-0.536	-0.883	-0.715	-1.2	-0.234	-0.0289	-0.512	-0.765	-0.818
CCTACTGGGGCATAAGGTTACCATAAGCCAGCCC	0.331	1.69	-0.117	0.717	-0.859	2.47	3.73	4.44	2.09	4.09
CCTAATGGGCCAAGGTCATTGATCAGTCAAAGCA	3.25	3.17	1.04	2.93	-0.303	3.86	2.44	3	0.651	2.34
ACTAGCAGGCCAAGGGTCGCTCAAGATTAGTCCG	-0.247	0.0805	-0.567	0.0881	-0.965	2.36	4.99	6.2	3.7	5.95
